# Screening results: PubChem BioAssay, National Center for Advancing Translational Sciences (NCATS)
# Shown are actives, neighbours in structure and some others; about 3.6% of the full set was active somewhere.
# D1 PAM: potentiators of human D1 dopamine receptor; P21728; HEK293 TREx D1 cells, calcium flux, dopamine EC20 potentiation; 360,000 compounds, 0.036% hits; AID 504651; potentiation, % at 10 µM; in the data active = potentiation above about 30%; also: 0% is about no effect
# Target sequence (P21728 whole entry, looked up): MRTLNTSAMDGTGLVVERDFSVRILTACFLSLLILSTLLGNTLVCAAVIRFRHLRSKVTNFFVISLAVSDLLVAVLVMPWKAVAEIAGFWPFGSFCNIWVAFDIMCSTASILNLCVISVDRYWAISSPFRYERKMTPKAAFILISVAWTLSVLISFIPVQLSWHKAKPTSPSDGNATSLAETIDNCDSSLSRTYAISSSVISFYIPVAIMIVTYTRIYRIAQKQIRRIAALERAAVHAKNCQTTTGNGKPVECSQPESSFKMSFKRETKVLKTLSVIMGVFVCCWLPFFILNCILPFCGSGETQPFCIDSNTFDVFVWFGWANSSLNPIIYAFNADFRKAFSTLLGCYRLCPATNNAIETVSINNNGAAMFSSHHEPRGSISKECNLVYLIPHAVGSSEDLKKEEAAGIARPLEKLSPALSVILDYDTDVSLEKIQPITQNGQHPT
# D1 ag: activates the human D1 dopamine receptor. P21728. HEK293 T-REx D1 cells, calcium flux, agonist mode. activation, % at 2 µM. 360,000 compounds, 1% hits; also: 0% is about no effect
#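 Agonism was scored from calcium flux recorded over 180 s (1 read/s) after pintool compound addition, following a 10-cycle baseline. Cells were inducible force-coupled HEK293 TREx D1, plated overnight at 30 C and loaded with no-wash calcium dye.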
# TRHR ag: TRH receptor (human) agonism. P34981. activation, % at 2 µM. TRHR cells, calcium flux fluo-8, FDSS agonist mode. 360,000 compounds, 0.18% hits; also: 0% is about no effect
#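 In this calcium-flux screen, cells bearing human TRHR are dye-loaded with fluo-8, baselined for 10 cycles, then exposed to library compounds; positive kinetic calcium responses during the agonist phase mark hits, with TRH as control.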
# LDHA inh: LDHA (human) enzyme inhibition | P00338 | purified LDHA, NADH/diaphorase-resazurin fluorescence; active compounds read low | activity change, % (values are at about 110 or 230 µM) | 480,000 compounds, 0.15% hits; in the data active = activity change below about -30%;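 also: plate controls were DMSO wells for no effect and wells without enzyme for full effect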
#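 Remaining NADH was detected by diaphorase (0.133 mg/mL) converting 37 µM resazurin to fluorescent resorufin, read at 0 and 20 minutes. The preceding 5-minute room-temperature reaction used 2 nM LDHA, 0.2 mM sodium pyruvate and 0.06 mM NADH at pH 7.4.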
# D1 antag: antagonists of human D1 dopamine receptor | P21728 | HEK293 TREx D1 cells, calcium flux, dopamine EC80; active compounds read low | activity change, negative = inhibition, % at 10 µM | 360,000 compounds, 3.2% hits; in the data active = activity change below about -30%; also: % is scaled to controls: 0 for no effect and ±100 for the full control effect
#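 After overnight tetracycline induction at 30 C, force-coupled D1 HEK293 cells took up a no-wash calcium dye at room temperature. Compounds were added and monitored 180 s, and the response to EC80 dopamine was then recorded.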
# TRHR enhancer: allosteric enhancers of human TRH receptor. P34981. AID 493056. TRHR cells, fluo-8 calcium fluorescence, EC20 TRH enhancement. 360,000 compounds, 0.66% hits. enhancement, % at 2 µM; in the data active = enhancement above about 30%; also: 0% is about no effect
#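 TRHR-expressing cells loaded with fluo-8 calcium dye were read kinetically (ex 480/em 530) during compound addition, then stimulated with an EC20 of TRH (10 nM final). Enhancement of the Gq-mediated intracellular calcium response was scored.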
# Active calls of the source: *; ? = inconclusive; · = no result given. Rule as the data show it, unless noted: active = activation above about 30%; inactive = the rest.
SMILES,D1 PAM,D1 ag,TRHR ag,LDHA inh,D1 antag,TRHR enhancer
O=C(NCc1ccccc1)Nc1ccc2oc(C3CC3)nc2c1,·,·,·,1.7,·,·
Cc1c(C(C)(C)C)s/c(=N/S(=O)(=O)c2ccccc2)n1C,-8.9,0.2,0.1,-11.7,-35.1*,3.0
COc1cc(C#N)cc(Cl)c1OCc1nnc(-c2ccccc2)o1,·,·,·,9.3,·,·
O=C1CCc2cc(S(=O)(=O)N(Cc3ccccc3)c3ccccc3)cc3c2N1CCC3,·,·,·,-1.8,·,·
CCCCC(CC)C(=O)NC12CC3CC(CC(C3)C1)C2 (stereo unspecified),·,·,·,0.3,·,·
Cc1ccc(C)c(S(=O)(=O)N2CCNCC2)c1,6.7,11.0,-1.6,-1.0,-5.3,-7.4
COC(=O)c1cccc(-n2sc3ccccc3c2=O)c1,2.0,2.3,2.0,?,-9.1,-1.1
O=C(COC(=O)C1CCN(c2ccc(C(F)(F)F)cn2)CC1)c1ccc(F)cc1,-6.8,43.2*,-0.3,4.4,-34.7*,3.2
Cn1c(=O)n(C)c2cc(Sc3ccccc3Cl)c(NC(=O)C3CC3)cc21,·,·,·,0.0,·,·
c1ccc(-c2ccccc2OCCN2CCCC2)cc1,-12.2,7.4,0.6,-18.0,-19.2,2.6
COC(=O)c1c(N(S(C)(=O)=O)S(C)(=O)=O)sc2c1CCN(c1ncc(C(F)(F)F)cc1Cl)C2,-2.6,5.7,-0.5,3.2,-2.0,1.3
COc1cccc(-n2c(SCC#N)nnc2-c2cnccn2)c1,3.4,1.2,0.0,-0.5,-8.9,-6.7
Cc1onc(-c2ccccc2)c1-c1nnc(CN2CCC(C(=O)N3CCCCCC3)CC2)o1,·,·,·,7.1,·,·
Cc1c(C(=O)Nc2ccc(OC(F)(F)F)cc2)sc2nc3n(c(=O)c12)CCC3,-0.5,12.6,0.4,-4.9,-6.4,1.9
OC(CNC1CCCC1)COc1ccc(-c2ccccc2)cc1 (stereo unspecified),-7.5,20.7,1.9,-6.4,-28.1,17.6
O=C(CCNS(=O)(=O)c1ccc2c(c1)CCN2C(=O)C1CC1)N1CCN(c2ccccc2F)CC1,-2.4,2.8,-0.2,-1.2,-19.3,0.2
CC(C)NC(=O)CC(c1ccccc1)c1cc(Br)ccc1O (stereo unspecified),2.0,44.1*,-1.1,-2.2,4.9,8.1
CN1CCN2c3ncccc3Cc3ccccc3[C@@H]2C1,-11.3,4.0,-0.4,-4.3,-32.1*,17.1
CCCCN(CC)C(=O)c1ccc2c(c1)NC(=O)c1ccccc1S2,0.2,3.1,-0.5,-14.5,-44.6*,-11.7
CCOc1ccccc1NC(=O)c1ccc(F)c(S(=O)(=O)NCc2ccc3c(c2)OCO3)c1,-2.7,4.5,-0.3,8.1,-3.4,0.6
O=S(=O)(C/C=C/c1ccccc1)Cc1coc(-c2ccc(F)cc2)n1,·,·,·,-0.6,·,·
COc1ccc2nc(NC(=O)c3nc(S(=O)(=O)Cc4cccc(C)c4)ncc3Cl)sc2c1,-2.5,0.6,-0.2,-18.3,-30.8*,-7.0
Clc1ccc(-c2cnc(Oc3ccccc3)nc2)cc1,-3.9,0.9,0.2,-1.4,-3.0,-6.9
COC(=O)c1ccc(CNC(=O)c2ccccc2C(F)(F)F)cc1,·,·,·,-0.7,·,·
CC(C)(C)CC(=O)NCCc1cccs1,·,·,·,4.7,·,·
SMILES,D1 PAM,D1 ag,TRHR ag,LDHA inh,D1 antag,TRHR enhancer
O=C(COc1ccccc1C(=O)NCc1ccccc1)Nc1ccccc1,-2.6,4.2,0.1,-7.3,-35.3*,-1.8
CCc1ccccc1N(CC(=O)NCCc1ccccc1)C(=O)CCC(=O)Nc1ccccn1,-12.0,39.8*,-0.9,-16.5,-30.0*,-1.8
Cc1ccccc1Nc1nc(NCc2ccco2)c2ccccc2n1,-15.9,8.6,0.4,10.6,-36.1*,24.8
Cc1cc(OCC(=O)Nc2ccncc2)ccc1Cl,-2.8,19.6,0.3,-8.2,-38.5*,-13.8
Cc1nc2cc(NC(=O)c3cc(Cl)ccc3Cl)ccc2o1,·,·,·,13.8,·,·
Cc1cc(C)cc(N(CC(=O)NC2CCCCC2)C(=O)c2ccc(C)s2)c1,-4.5,-0.2,-0.1,-10.6,-33.3*,-5.8
COC(CNc1nc2c(c(=O)n(C)c(=O)n2C)n1Cc1ccccc1Cl)OC,·,·,·,7.1,·,·
N#C/C(=N\Nc1cccc(Cl)c1)C(=O)c1ccccc1,-4.2,16.5,2.7,1.8,-15.7,5.4
O=C(NC(=S)Nc1ccc2cn[nH]c2c1)c1ccccc1,-3.6,9.6,1.2,0.9,-35.0*,3.6
CCSc1nc2c(c(=O)[nH]1)C(c1ccc(C)o1)C1=C(CCCC1=O)N2 (stereo unspecified),·,·,·,0.4,·,·
CC(=O)c1ccc(N2CCN(C(=O)CCCCn3c(=O)[nH]c4ccsc4c3=O)CC2)cc1,-0.4,4.6,-0.3,-1.5,-9.0,2.5
Cn1c(=O)c2c(nc(NCc3cccnc3)n2Cc2ccccc2Cl)n(C)c1=O,16.9,1.0,-0.1,-7.2,-3.0,3.1
COCCN(C(=S)Nc1ccccc1C)C(C)c1ccco1 (stereo unspecified),-5.3,3.1,-0.2,-2.0,-70.8*,-0.6
O=C(CSc1nc2cc(C(=O)NC3CCCC3)ccc2c(=O)n1CC1CCCO1)c1cccc(Cl)c1 (stereo unspecified),-3.8,5.9,0.4,-8.3,-36.9*,-0.9
CS(=O)(=O)N1CCCc2cc(C(=O)N(Cc3c(F)cccc3Cl)C3CC3)ccc21,·,·,·,-0.7,·,·
CCN(CC)c1ccc(/C=N/Nc2nc3ccccc3[nH]2)cc1,-2.3,1.1,-0.2,-3.8,-61.6*,2.4
COc1cc(CNC(C)(C)CO)cc(Cl)c1OCc1cccs1,·,·,·,2.1,·,·
CS(=O)(=O)N(CC(=O)N1CCN(c2ccc(F)cc2)CC1)c1ccc(F)c(Cl)c1,0.5,-1.2,0.3,-11.2,·,39.3*
Cc1ccc(NC(=O)CC(NC(=O)c2ccccc2Cl)c2ccccc2)nc1 (stereo unspecified),·,6.7,-0.4,-2.9,-30.1*,-2.7
CN(C)c1ccc(/C=N/NC(=O)c2ccc3ccccc3c2)cc1,·,·,·,-2.8,·,·
O=C(CCSc1ccc(F)cc1)Nc1ccc(-n2cnnn2)cc1,-13.2,14.7,-0.3,-6.3,-39.6*,1.4
CCN(CC)c1ccc(NC(=O)C2CCN(c3nnc(-n4cccc4)s3)CC2)c(C)c1,-0.3,-0.2,-1.1,14.2,-37.7*,-2.5
CC(C)(C)C1CCC2(CC1)NC(CO)(CO)CO2 (stereo unspecified),-1.4,0.5,0.8,-4.8,-34.0*,10.2
O=[N+]([O-])C(C1CCS(=O)(=O)C1)C1CCS(=O)(=O)C1 (stereo unspecified),-3.5,1.5,-0.1,-12.3,-32.9*,4.0
